Measurements reported in PubChem BioAssay (NCATS).
Results filed as inconclusive are left out. The source made the active and inactive calls. The call rests on the fitted dose curve; in most records, active means well fitted cell-killing curve with a large enough effect; inconclusive means small, poorly fitted or top-dose-only effect, or effect the other way; inactive means flat fitted curve, though single readings scatter.

Columns and labels:
Test in all cases: Primary qHTS to identify gynecologic anti-cancer compounds using libraries of approved drugs and bioactive compounds (AID 1345084); further: nearly all actives have a fitted effect of over 55% in size
C33A = details: Gynecologic cancer cell panel viability, ATPlite luminescence, 48 h; series mostly up to 57.5 µM
Summary of the method: (§1)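 Cells, 1,000 per well, were allowed to settle for 16 h at 37 C before compound addition. Five concentrations were tested for 48 h, and viability was read by ATPlite luminescence after 15 min at room temperature.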

CAOV3 = details: Gynecologic cancer cell panel viability, ATPlite luminescence, 48 h; series mostly up to 57.5 µM
Summary of the method: as §1

CASKI = details: Gynecologic cancer cell panel viability, ATPlite luminescence, 48 h; series mostly up to 57.5 µM
Summary of the method: as §1

Es-2 = details: Gynecologic cancer cell panel viability, ATPlite luminescence, 48 h; series mostly up to 57.5 µM
Summary of the method: as §1

HeLa = details: Gynecologic cancer cell panel viability, ATPlite luminescence, 48 h; series mostly up to 57.5 µM
Summary of the method: as §1

Hek293T = details: Gynecologic cancer cell panel viability, ATPlite luminescence, 48 h, control line for the selectivity index; series mostly up to 57.5 µM
Summary of the method: as §1

JEG-3 = details: Gynecologic cancer cell panel viability, ATPlite luminescence, 48 h; series mostly up to 57.5 µM
Summary of the method: as §1

OV90 = details: Gynecologic cancer cell panel viability, ATPlite luminescence, 48 h; series mostly up to 57.5 µM
Summary of the method: as §1

PA-1 = details: Gynecologic cancer cell panel viability, ATPlite luminescence, 48 h; series mostly up to 57.5 µM
Summary of the method: as §1

SKOV3 = details: Gynecologic cancer cell panel viability, ATPlite luminescence, 48 h; series mostly up to 57.5 µM
Summary of the method: as §1

Tov-21-G = details: Gynecologic cancer cell panel viability, ATPlite luminescence, 48 h; series mostly up to 57.5 µM
Summary of the method: as §1

Tov112D = details: Gynecologic cancer cell panel viability, ATPlite luminescence, 48 h; series mostly up to 57.5 µM
Summary of the method: as §1
On the % scale 0 is the no-effect control and ±100 the full control effect.

CC1(C)C=Cc2c(ccc3c2[N+]([O-])=C2C3(O)CC34NC(=O)C5(CCCN5C3=O)CC4C2(C)C)O1 (stereo unspecified)
inactive: Potency (C33A) | Potency (CAOV3) | outcome (CASKI) | Potency (Es-2) | Potency (HeLa) | Potency (Hek293T) | Potency (JEG-3) | Potency (OV90) | Potency (PA-1) | Potency (SKOV3) | Potency (Tov-21-G) | Potency (Tov112D)

CC(=O)c1ccc(O[C@@H]2OC[C@@H](O)[C@H](O)[C@H]2O[C@]2(CO)O[C@H](CO)[C@@H](O)[C@@H]2O)c(O)c1
inactive: Potency (C33A) | Potency (CAOV3) | outcome (CASKI) | Potency (Es-2) | Potency (HeLa) | Potency (Hek293T) | Potency (JEG-3) | Potency (OV90) | Potency (PA-1) | Potency (SKOV3) | Potency (Tov-21-G) | Potency (Tov112D)

C=C[C@H]1[C@H](O[C@@H]2O[C@H](CO)[C@@H](O)[C@H](OC(=O)/C=C/c3ccc(O)c(OC)c3)[C@H]2O)OC=C2C(=O)OCC[C@]21O
inactive: Potency (C33A) | Potency (CAOV3) | outcome (CASKI) | Potency (Es-2) | Potency (HeLa) | Potency (Hek293T) | Potency (JEG-3) | Potency (OV90) | Potency (PA-1) | Potency (SKOV3) | Potency (Tov-21-G) | Potency (Tov112D)

COc1cccc2c1c(O)c(C(=O)N(C)c1ccc(C(F)(F)F)cc1)c(=O)n2C
inactive: Potency (C33A) | Potency (CAOV3) | outcome (CASKI) | Potency (Es-2) | Potency (HeLa) | Potency (Hek293T) | Potency (JEG-3) | Potency (OV90) | Potency (PA-1) | Potency (SKOV3) | Potency (Tov-21-G) | Potency (Tov112D)

COc1cc(C(C)=O)ccc1O[C@@H]1O[C@H](CO)[C@@H](O)[C@H](O)[C@H]1O
inactive: Potency (C33A) | Potency (CAOV3) | outcome (CASKI) | Potency (Es-2) | Potency (HeLa) | Potency (Hek293T) | Potency (JEG-3) | Potency (OV90) | Potency (PA-1) | Potency (SKOV3) | Potency (Tov-21-G) | Potency (Tov112D)

Oc1ccc(CC2NCCc3cc(O)c(O)cc32)cc1 (stereo unspecified)
inactive: Potency (C33A) | Potency (CAOV3) | outcome (CASKI) | Potency (Es-2) | Potency (HeLa) | Potency (Hek293T) | Potency (JEG-3) | Potency (OV90) | Potency (PA-1) | Potency (SKOV3) | Potency (Tov-21-G) | Potency (Tov112D)

CC(C)CC(=O)OC[C@@]1(O)C[C@@]23CC[C@H]4[C@@](C)(CCC[C@@]4(C)C(=O)O)[C@@H]2CC[C@@H]1C3
inactive: Potency (C33A) | Potency (CAOV3) | outcome (CASKI) | Potency (Es-2) | Potency (HeLa) | Potency (Hek293T) | Potency (JEG-3) | Potency (OV90) | Potency (PA-1) | Potency (SKOV3) | Potency (Tov-21-G) | Potency (Tov112D)

C[C@@H]1O[C@@H](O[C@H]2[C@H](O[C@H]3[C@H](O[C@H]4CC[C@@]5(C)C(CC[C@]6(C)C5CC=C5[C@@H]7CC(C)(C)C[C@@H](O)[C@]7(C)CC[C@]56C)C4(C)C)O[C@H](C(=O)O)[C@@H](O)[C@@H]3O)O[C@H](C(=O)O)[C@H](O)[C@@H]2O)[C@H](O)[C@H](O)[C@H]1O (stereo partly specified)
inactive: activity change, negative = cytotoxicity (C33A) -4.31% [at 11.6 µM] | activity change, negative = cytotoxicity (CAOV3) -1.54% [at 11.6 µM] | activity change, negative = cytotoxicity (CASKI) 12.7% [at 11.6 µM] | activity change, negative = cytotoxicity (Es-2) -10.8% [at 11.6 µM] | activity change, negative = cytotoxicity (HeLa) 5.18% [at 11.6 µM] | activity change, negative = cytotoxicity (Hek293T) 6.67% [at 11.6 µM] | activity change, negative = cytotoxicity (JEG-3) -0.21% [at 11.6 µM] | activity change, negative = cytotoxicity (OV90) 9.77% [at 11.6 µM] | activity change, negative = cytotoxicity (PA-1) 12.6% [at 11.6 µM] | activity change, negative = cytotoxicity (SKOV3) 6.58% [at 11.6 µM] | activity change, negative = cytotoxicity (Tov-21-G) 9.44% [at 11.6 µM] | activity change, negative = cytotoxicity (Tov112D) 4.96% [at 11.6 µM]

CC(C)=CC1C[C@](C)(O)[C@@H]2[C@H]3CCC4[C@@]5(C)CC[C@H](O[C@@H]6OC[C@H](O)[C@H](O[C@@H]7O[C@H](CO[C@@H]8O[C@H](CO)[C@@H](O)[C@H](O)[C@H]8O)[C@@H](O)[C@H](O)[C@H]7O)[C@H]6O[C@@H]6O[C@@H](C)[C@H](O)[C@@H](O)[C@H]6O)C(C)(C)[C@@H]5CC[C@@]4(C)[C@@]34CO[C@@]2(C4)O1 (stereo partly specified)
inactive: activity change, negative = cytotoxicity (C33A) 25.2% [at 11.6 µM] | activity change, negative = cytotoxicity (CAOV3) 4.48% [at 11.6 µM] | activity change, negative = cytotoxicity (CASKI) 12.3% [at 11.6 µM] | activity change, negative = cytotoxicity (Es-2) 11.4% [at 11.6 µM] | activity change, negative = cytotoxicity (HeLa) 6.98% [at 11.6 µM] | activity change, negative = cytotoxicity (Hek293T) -1.62% [at 11.6 µM] | activity change, negative = cytotoxicity (JEG-3) 8.28% [at 11.6 µM] | activity change, negative = cytotoxicity (OV90) 5% [at 11.6 µM] | activity change, negative = cytotoxicity (PA-1) 0.967% [at 11.6 µM] | activity change, negative = cytotoxicity (SKOV3) 2.44% [at 11.6 µM] | activity change, negative = cytotoxicity (Tov-21-G) 9.39% [at 11.6 µM] | activity change, negative = cytotoxicity (Tov112D) 6.5% [at 11.6 µM]

COc1ccnc(CCc2nc3ncccc3[nH]2)c1
inactive: Potency (C33A) | Potency (CAOV3) | outcome (CASKI) | Potency (Es-2) | Potency (HeLa) | Potency (Hek293T) | Potency (JEG-3) | Potency (OV90) | Potency (PA-1) | Potency (SKOV3) | Potency (Tov-21-G) | Potency (Tov112D)

Cc1cn2cc(CC(=O)N3CCC4(CC3)CN(Cc3ccc(-n5nccn5)cc3Cl)C4)nc2s1
inactive: Potency (C33A) | Potency (CAOV3) | outcome (CASKI) | Potency (Es-2) | Potency (HeLa) | Potency (Hek293T) | Potency (JEG-3) | Potency (OV90) | Potency (PA-1) | Potency (SKOV3) | Potency (Tov-21-G) | Potency (Tov112D)

O=C(O)c1cc(C(F)(F)F)ccc1N1CC[C@H](OCc2ccccn2)C1
inactive: Potency (C33A) | Potency (CAOV3) | outcome (CASKI) | Potency (Es-2) | Potency (HeLa) | Potency (Hek293T) | Potency (JEG-3) | Potency (OV90) | Potency (PA-1) | Potency (SKOV3) | Potency (Tov-21-G) | Potency (Tov112D)

CC1=CC2=C(C)C(=O)[C@](C)(O)[C@H](O)C2=CO1
inactive: Potency (C33A) | Potency (CAOV3) | outcome (CASKI) | Potency (Es-2) | Potency (HeLa) | Potency (Hek293T) | Potency (JEG-3) | Potency (OV90) | Potency (PA-1) | Potency (SKOV3) | Potency (Tov-21-G) | Potency (Tov112D)
